From PubChem BioAssay (EPA / NIEHS)
Inconclusive results are not listed. Calls of active or inactive are those of the source. The calls were made as follows, unless noted: active = hit-call score of the fitted dose curve at least 0.9, where 1 is the maximum; inactive = score below 0.9.

What was measured:
[1] = ACEA_ER_80hr: ACEA Biosciences xCELLigence Real-Time Cell Analysis on Estrogen Receptor Agonism for Proliferation (AID 2282667; active = hit-call score of the fitted dose curve at least 0.9, where 1 is the maximum); conditions: T47D proliferation, impedance (xCELLigence), 80 h
How it was run: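 Estrogen-driven proliferation is captured as electrode impedance in T47D cells 80 h after compound addition. Test articles ran at 8 concentrations, 1:4 dilutions from 100 uM final, in two replicate plates.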

[2] = ATG_CRE_CIS: Attagene CIS-FACTORIAL HepG2 Assay for human cAMP Responsive Element (CRE) binding protein 3 (AID 2282926); conditions: HepG2 CRE cis-reporter, Attagene multiplexed mRNA; actives raise or lower the signal
How it was run: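 Transfected HepG2 were treated for 24 hours, then RNA was extracted and reporter cDNA amplified with sequence-specific primers. Labelled fragments were separated by capillary electrophoresis, and the CRE signal was fitted bidirectionally with DMSO as baseline.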

[3] = target: CCAAT/enhancer-binding protein beta (Homo sapiens) (UniProt P17676); assay: ATG_C_EBP_CIS: Attagene CIS-FACTORIAL HepG2 Assay for human CCAAT/Enhancer Binding Protein (C/EBP) beta (AID 2282927); conditions: HepG2 Attagene cis-factorial transcription factor reporter; actives raise or lower the signal
How it was run: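 Endogenous C/EBPb-driven reporter transcripts measured in transfected human HepG2 cells at 24 h via RT-PCR and capillary electrophoresis of labelled fragments. Activity fitted in both directions relative to DMSO baseline.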

[4] = ATG_CMV_CIS: Attagene CIS-FACTORIAL HepG2 Assay for human CMV (Internal Marker) (AID 2282928); conditions: HepG2 CMV promoter reporter, transcription factor profiling; actives raise or lower the signal;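 also: endpoint acts as a background internal control marker rather than a target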
How it was run: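 Cell system: HepG2, transiently transfected multiple reporter units under cis promoters. Exposure: 24 h. Detection: RT-PCR, FAM labeling, HpaI digestion, capillary electrophoresis. Analysis: bidirectional, DMSO baseline.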

[5] = ATG_DR4_LXR_CIS: Attagene CIS-FACTORIAL HepG2 Assay for human Liver X Receptor (LXR), DR4 submotif (AID 2282929); conditions: HepG2 Attagene DR4 cis-reporter, mRNA transcription; actives raise or lower the signal
How it was run: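 The endpoint is DR4-element-driven reporter transcripts after 24 h chemical exposure of transfected HepG2 cells. These were measured via RT-PCR and capillary electrophoresis, and gain or loss of signal was fitted relative to DMSO controls.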

[6] = target: Aryl hydrocarbon receptor (Homo sapiens) (UniProt P35869); assay: ATG_Ahr_CIS: Attagene CIS-FACTORIAL HepG2 Assay for human Aryl Hydrocarbon Receptor (Ahr) (AID 2282930); conditions: HepG2 AhR cis-factorial reporter transcription; actives raise or lower the signal
How it was run: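 Reporter mRNA levels, quantified by RT-PCR and fluorescent capillary electrophoresis, reflect endogenous AhR transcriptional activity in HepG2 cells carrying transfected cis-promoter reporter constructs. Readout at 24 h post-dose; gain or loss fitted against DMSO baseline.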

[7] = ATG_AP_1_CIS: Attagene CIS-FACTORIAL HepG2 Assay for human Activator Protein 1 (AP-1) (AID 2282931); conditions: HepG2 Attagene cis-factorial AP-1 reporter mRNA; actives raise or lower the signal
How it was run: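 Readout is reporter transcript level from endogenous transcription factor activity, quantified by RT-PCR with fluorescent primer extension and capillary electrophoresis. Transiently transfected HepG2 cells, 24 h exposure. Curves fitted both directions versus DMSO.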

[8] = ATG_AP_2_CIS: Attagene CIS-FACTORIAL HepG2 Assay for human Activator Protein 2 (AP-2) (AID 2282932); conditions: HepG2 AP-2 cis-reporter, Attagene transcription factor profiling; actives raise or lower the signal
How it was run: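 HepG2, transient MRTU transfection, cis-regulated reporters; 24 h compound exposure; RNA isolated, RT-PCR, 6-FAM labelling, HpaI digest, CE fluorescence. DMSO = negative control/baseline, bidirectional fit.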

[9] = ATG_BRE_CIS: Attagene CIS-FACTORIAL HepG2 Assay for human Bone Morphogenetic Protein (BMP) Response Element (BRE) (AID 2282933); conditions: HepG2 BMP response element reporter, Attagene transcription factor profiling; actives raise or lower the signal
How it was run: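 HepG2 cells transiently transfected with CIS reporter units (endogenous TF activity, BMP response element), dosed 24 h. Reporter mRNA quantified by RT-PCR, fluorescent labelling and capillary electrophoresis; bidirectional fit vs DMSO baseline.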

[10] = target: Retinoic acid receptor alpha (Homo sapiens) (UniProt P10276); assay: ATG_DR5_RAR_CIS: Attagene CIS-FACTORIAL HepG2 Assay for human Retinoic Acid Receptor Alpha (RARE), DR5 submotif (AID 2282934); conditions: HepG2 Attagene cis-factorial RARE DR5 reporter, mRNA; actives raise or lower the signal
How it was run: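 Reporter transcripts from a DR5-regulated unit, measured via RT-PCR plus capillary electrophoresis, reflect endogenous RAR activity in transiently transfected human HepG2 liver cells. Exposure lasted 24 h; gain or loss of signal scored against DMSO.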

[11] = target: Transcription factor E2F1 (Homo sapiens) (UniProt Q01094); assay: ATG_E2F_CIS: Attagene CIS-FACTORIAL HepG2 Assay for human E2F Transcription Factor 1 (AID 2282935); conditions: HepG2 Attagene cis-reporter, E2F reporter RNA transcripts; actives raise or lower the signal
How it was run: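 Cis-element reporter mRNA induction in transiently transfected HepG2, 24 h exposure. Activity fitted in both directions relative to DMSO negative control.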

[12] = ATG_E_Box_CIS: Attagene CIS-FACTORIAL HepG2 Assay for human Enhancer Box (E-box) (AID 2282936); conditions: HepG2 E-box cis-reporter transcription, actives raise or lower the signal
How it was run: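 Cells: HepG2 (human liver), transient MRTU transfection. Exposure 24 h. RNA → oligo(dT) RT → PCR → 6-FAM label → HpaI → CE. Activity fitted both directions relative to DMSO.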

[13] = ATG_M_61_CIS: Attagene CIS-FACTORIAL HepG2 Assay for M61 Transcription Factor (Internal Marker) (AID 2282937); conditions: HepG2 Attagene CIS-FACTORIAL M61 internal marker reporter; actives raise or lower the signal
How it was run: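 Readout is reporter mRNA by RT-PCR, fluorescent primer extension and capillary electrophoresis, with gain or loss fitted relative to DMSO. Transfected HepG2 cells carrying endogenous-TF-driven cis reporters were exposed to chemicals for 24 hours.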

[14] = ATG_EGR_CIS: Attagene CIS-FACTORIAL HepG2 Assay for human Early Growth Response 1 (EGR1) (AID 2282938); conditions: HepG2 Attagene CIS-FACTORIAL EGR reporter mRNA; actives raise or lower the signal
How it was run: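 After 24 h compound exposure, RNA from reporter-transfected HepG2 cells was reverse-transcribed, PCR-amplified, fluorescently labelled and resolved by capillary electrophoresis. EGR1 reporter transcript changes, up or down, were fitted against DMSO, reflecting endogenous transcription-factor activity.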

[15] = ATG_M_19_CIS: Attagene CIS-FACTORIAL HepG2 Assay for M19 Transcription Factor (Internal Marker) (AID 2282939); conditions: HepG2 Attagene CIS-FACTORIAL M19 internal marker reporter; actives raise or lower the signal
How it was run: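 HepG2 cells transiently transfected with cis-regulated multiplexed reporter units, dosed 24 h. Reporter mRNA quantified by RT-PCR and capillary electrophoresis; internal background marker fitted bidirectionally versus DMSO.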

[16] = ATG_ERE_CIS: Attagene CIS-FACTORIAL HepG2 Assay for Estrogen Response Element (ERE) (AID 2282940); conditions: HepG2 ERE cis-reporter, Attagene RNA transcript; actives raise or lower the signal
How it was run: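 HepG2 cells transiently transfected with multiplexed cis-element reporter units, measuring endogenous transcription factor activity; ERE reporter mRNA quantified after 24 h exposure by RT-PCR, fluorescent labelling, HpaI digestion and capillary electrophoresis. Bidirectional change versus DMSO.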

[17] = target: Hepatocyte nuclear factor 3-beta (Homo sapiens) (UniProt Q9Y261); assay: ATG_FoxA2_CIS: Attagene CIS-FACTORIAL HepG2 Assay for human Forkhead box A2 (FOXA2) (AID 2282942); conditions: HepG2 cis-reporter transcription factor activity, 24 h; actives raise or lower the signal
How it was run: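 Endogenous transcription factor activity is captured via cis-element-driven reporter transcripts in transfected HepG2. Total RNA taken at 24 h post-dosing; labelled RT-PCR products resolved by capillary electrophoresis. Gain or loss fitted versus DMSO.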

[18] = ATG_FoxO_CIS: Attagene CIS-FACTORIAL HepG2 Assay for human Forkhead box O (FoxO) (AID 2282943); conditions: HepG2 Attagene cis-reporter, FoxO element, mRNA; actives raise or lower the signal
How it was run: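 Endogenous transcription factor activity read from multiplexed cis-promoter reporter transcripts in transiently transfected HepG2, 24 h after dosing. Reporter RNA measured via RT-PCR plus capillary electrophoresis of FAM-labeled products; gain or loss relative to DMSO.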

[19] = ATG_GATA_CIS: Attagene CIS-FACTORIAL HepG2 Assay for human GATA Binding Protein (AID 2282944); conditions: HepG2 GATA cis-element reporter, Attagene multiplex mRNA; actives raise or lower the signal
How it was run: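 HepG2 cells transiently transfected with multiplexed cis-element reporter units measure endogenous GATA activity; after 24 h compound exposure, reporter mRNA quantified by RT-PCR and capillary electrophoresis. Changes fitted in both directions vs DMSO.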

[20] = ATG_Ets_CIS: Attagene CIS-FACTORIAL HepG2 Assay for human Erythroblast Transformation Specific (ETS) (AID 2282941); conditions: HepG2 ETS cis-reporter transcription, actives raise or lower the signal
How it was run: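 After transient cis-reporter transfection, HepG2 cells receive test chemical for 24 h. Reporter mRNA levels, measured by RT-PCR and capillary electrophoresis fluorescence, are analysed bidirectionally relative to the DMSO baseline.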

Measured: AC50

Sequence of Hepatocyte nuclear factor 3-beta (Homo sapiens) (Q9Y261 whole entry, looked up): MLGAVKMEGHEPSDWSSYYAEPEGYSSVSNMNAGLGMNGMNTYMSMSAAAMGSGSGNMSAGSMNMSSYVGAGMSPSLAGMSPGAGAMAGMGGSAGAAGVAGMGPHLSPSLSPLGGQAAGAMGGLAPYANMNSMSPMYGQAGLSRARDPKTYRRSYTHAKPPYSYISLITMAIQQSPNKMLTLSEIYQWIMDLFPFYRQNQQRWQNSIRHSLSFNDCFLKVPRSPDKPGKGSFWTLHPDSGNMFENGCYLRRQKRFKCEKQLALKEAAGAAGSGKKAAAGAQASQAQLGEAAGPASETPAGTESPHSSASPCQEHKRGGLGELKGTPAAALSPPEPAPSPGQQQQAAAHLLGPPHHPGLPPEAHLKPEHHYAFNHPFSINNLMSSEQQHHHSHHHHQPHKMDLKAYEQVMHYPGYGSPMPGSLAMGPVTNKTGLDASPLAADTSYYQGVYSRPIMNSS
Sequence of Aryl hydrocarbon receptor (Homo sapiens) (P35869 whole entry, looked up): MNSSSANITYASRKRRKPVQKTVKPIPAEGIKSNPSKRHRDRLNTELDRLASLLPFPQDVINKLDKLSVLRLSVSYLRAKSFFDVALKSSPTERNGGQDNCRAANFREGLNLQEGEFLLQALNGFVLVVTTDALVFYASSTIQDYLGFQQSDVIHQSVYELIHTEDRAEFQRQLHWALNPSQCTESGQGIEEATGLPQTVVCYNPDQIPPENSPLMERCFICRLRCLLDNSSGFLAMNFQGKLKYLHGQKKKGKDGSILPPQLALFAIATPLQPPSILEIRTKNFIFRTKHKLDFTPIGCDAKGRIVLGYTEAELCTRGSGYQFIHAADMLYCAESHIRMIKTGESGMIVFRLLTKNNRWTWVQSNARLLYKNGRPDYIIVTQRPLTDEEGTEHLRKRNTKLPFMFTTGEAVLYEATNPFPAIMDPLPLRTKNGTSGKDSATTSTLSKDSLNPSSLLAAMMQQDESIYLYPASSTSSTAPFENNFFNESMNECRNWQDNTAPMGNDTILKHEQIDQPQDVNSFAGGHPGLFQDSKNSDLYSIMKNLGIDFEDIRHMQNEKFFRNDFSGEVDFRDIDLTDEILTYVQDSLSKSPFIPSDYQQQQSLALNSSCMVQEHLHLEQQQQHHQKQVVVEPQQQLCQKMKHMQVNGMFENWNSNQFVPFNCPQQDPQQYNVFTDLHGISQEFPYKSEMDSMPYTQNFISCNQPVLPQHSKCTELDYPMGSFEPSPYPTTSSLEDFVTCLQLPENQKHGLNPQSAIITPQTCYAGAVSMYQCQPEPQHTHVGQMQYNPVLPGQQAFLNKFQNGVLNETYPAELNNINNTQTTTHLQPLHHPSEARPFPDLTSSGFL
Sequence of Retinoic acid receptor alpha (Homo sapiens) (P10276 whole entry, looked up): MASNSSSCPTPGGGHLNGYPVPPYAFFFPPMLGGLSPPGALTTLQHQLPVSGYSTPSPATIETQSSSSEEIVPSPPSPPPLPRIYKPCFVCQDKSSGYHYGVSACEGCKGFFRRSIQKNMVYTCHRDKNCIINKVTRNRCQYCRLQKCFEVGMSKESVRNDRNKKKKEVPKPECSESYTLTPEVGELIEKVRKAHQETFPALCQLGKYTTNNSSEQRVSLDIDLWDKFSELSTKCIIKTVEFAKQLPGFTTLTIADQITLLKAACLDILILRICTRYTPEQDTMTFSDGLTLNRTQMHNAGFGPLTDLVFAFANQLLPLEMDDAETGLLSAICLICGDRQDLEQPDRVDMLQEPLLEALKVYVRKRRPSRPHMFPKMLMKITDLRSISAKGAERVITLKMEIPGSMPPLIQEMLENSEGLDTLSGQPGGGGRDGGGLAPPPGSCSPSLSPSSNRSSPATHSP
Sequence of Transcription factor E2F1 (Homo sapiens) (Q01094 whole entry, looked up): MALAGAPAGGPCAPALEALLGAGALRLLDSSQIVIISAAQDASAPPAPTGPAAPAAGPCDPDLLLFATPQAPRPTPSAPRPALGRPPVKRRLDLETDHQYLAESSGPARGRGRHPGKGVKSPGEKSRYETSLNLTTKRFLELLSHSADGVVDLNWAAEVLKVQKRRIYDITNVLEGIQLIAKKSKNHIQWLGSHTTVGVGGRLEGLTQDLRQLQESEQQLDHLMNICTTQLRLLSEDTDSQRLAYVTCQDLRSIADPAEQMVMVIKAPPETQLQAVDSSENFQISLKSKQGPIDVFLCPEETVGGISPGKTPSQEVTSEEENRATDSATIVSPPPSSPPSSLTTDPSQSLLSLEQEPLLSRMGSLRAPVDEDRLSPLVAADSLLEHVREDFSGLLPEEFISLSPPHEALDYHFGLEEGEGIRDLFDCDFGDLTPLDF
Sequence of CCAAT/enhancer-binding protein beta (Homo sapiens) (P17676 whole entry, looked up, the tested form may be a part): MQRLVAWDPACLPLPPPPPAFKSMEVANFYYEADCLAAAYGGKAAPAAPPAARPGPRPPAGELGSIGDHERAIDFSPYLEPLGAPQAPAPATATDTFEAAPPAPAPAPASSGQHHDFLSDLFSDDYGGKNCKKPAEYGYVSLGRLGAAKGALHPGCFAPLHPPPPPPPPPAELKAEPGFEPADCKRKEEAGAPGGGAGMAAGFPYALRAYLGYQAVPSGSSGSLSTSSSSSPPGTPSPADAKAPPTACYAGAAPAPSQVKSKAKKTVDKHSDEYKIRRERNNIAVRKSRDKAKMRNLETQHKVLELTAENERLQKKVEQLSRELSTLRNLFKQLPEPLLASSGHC

CCc1cccc(CC)c1
not listed: [20]
inactive: all other assays above

CC1=CC=C(C(C)C)CC1
not listed: [10] | [18] | [20]
inactive: all other assays above

CCOC(=O)C1=NOC(c2ccccc2)(c2ccccc2)C1
not listed: [11]
inactive: all other assays above

CC(=O)CC(=O)Nc1ccccc1C
not listed: [10]
inactive: all other assays above

CC(CCC(=O)O)(c1ccc(O)cc1)c1ccc(O)cc1
active: [1] 13.4 µM | [16] 50.4 µM
not listed: [11] | [12] | [18] | [19] | [20]
inactive: all other assays above

O=C1c2ccccc2C(=O)c2cc(S(=O)(=O)O)ccc21
not listed: [11] | [13] | [18]
inactive: all other assays above

COC(=O)c1ccc(C(=O)OC)c(C(=O)OC)c1
not listed: [11]
inactive: all other assays above

CC(C)=CCl
not listed: [11] | [12]
inactive: all other assays above
